Measurements from the supplement of paper PMC12339681.
Structures can show the parent of a compound that is named as a salt.

What follows are compounds tested on PBMC-derived induced microglia-like cells (piMGLC) (assay: synaptosome phagocytic index relative to DMSO control (fraction of DMSO); higher = more phagocytosis). Details: concentration: 10 uM (2 uM for compounds listed in Table S2); pretreatment time: 24 h; assay time: 3 h.

For O=C(c1ccccc1)c1ccc2n1CCC2C(=O)O (configuration not stated) [Ketorolac_(tromethamine_salt)], which synaptosome phagocytic index is on record?
Its synaptosome phagocytic index is 0.874.

How did the synaptosome phagocytic index turn out when C[C@@H]1O[C@@H]1P(=O)(O)O [Fosfomycin_(sodium)] was run?
Its synaptosome phagocytic index is 1.11.

CC(C)NCC(O)COc1cccc2ccccc12 (configuration not stated) [Propranolol_(hydrochloride)] was tested. Which synaptosome phagocytic index did it give?
Its synaptosome phagocytic index is 1.1.

With O=C(c1cc(Cc2n[nH]c(=O)c3ccccc23)ccc1F)N1CCN(C(=O)C2CC2)CC1 [Olaparib] as the compound, how does the synaptosome phagocytic index read?
The synaptosome phagocytic index was 0.997.

For CC#Cc1cncc(-c2ccc3c(c2)[C@@]2(N=C(C)C(N)=N2)[C@]2(CC[C@H](OC)CC2)C3)c1 [Lanabecestat], which synaptosome phagocytic index is on record?
The synaptosome phagocytic index was 1.03.

How did the synaptosome phagocytic index turn out when C[C@@H]1O[C@@H]1P(=O)(O)O [Fosfomycin_(calcium)] was run?
Its synaptosome phagocytic index is 0.946.

How did the synaptosome phagocytic index turn out when COc1ccc(NS(=O)(=O)c2ccc(N)cc2)nn1 [Sulfamethoxypyridazine] was run?
Its synaptosome phagocytic index is 1.03.

For CN(C)CCC=C1c2ccccc2CCc2ccccc21 [Amitriptyline_(hydrochloride)], which synaptosome phagocytic index is on record?
Its synaptosome phagocytic index is 0.997.

With CN(C)CCCN1c2ccccc2CCc2ccc(Cl)cc21 [Clomipramine_(hydrochloride)] as the compound, how does the synaptosome phagocytic index read?
The synaptosome phagocytic index was 0.39.

COc1c(N2CCNC(C)C2)c(F)cc2c(=O)c(C(=O)O)cn(C3CC3)c12 (configuration not stated) [Gatifloxacin] was tested. Which synaptosome phagocytic index did it give?
The synaptosome phagocytic index was 0.702.

With Nc1cc(C(F)(F)F)c(-c2cc(N3CCOCC3)nc(N3CCOCC3)n2)cn1 [Buparlisib] as the compound, how does the synaptosome phagocytic index read?
Its synaptosome phagocytic index is 1.13.

For COC[C@@H](c1ccc(C(F)(F)F)cc1)N1CCN(C2(C)CCN(C(=O)c3c(C)ncnc3C)CC2)C[C@@H]1C [Vicriviroc_(maleate)], which synaptosome phagocytic index is on record?
The synaptosome phagocytic index was 0.947.

Cc1ccc(Nc2nccc(N(C)c3ccc4c(C)n(C)nc4c3)n2)cc1S(N)(=O)=O [Pazopanib] was tested. Which synaptosome phagocytic index did it give?
The synaptosome phagocytic index was 0.785.

With CCc1cc(Nc2nc(-c3ccc(-n4cnc(C)c4)c(F)c3)cs2)c(C)cc1C as the compound, how does the synaptosome phagocytic index read?
The synaptosome phagocytic index was 0.666.

With CO[C@H]1C(=O)[C@]2(C)[C@@H](OC)C[C@H]3OC[C@@]3(OC(C)=O)[C@H]2[C@H](OC(=O)c2ccccc2)[C@]2(O)C[C@H](OC(=O)[C@H](O)[C@@H](NC(=O)OC(C)(C)C)c3ccccc3)C(C)=C1C2(C)C [Cabazitaxel] as the compound, how does the synaptosome phagocytic index read?
The synaptosome phagocytic index was 0.833.

Which synaptosome phagocytic index does the source give for COC(=O)C1=C(C)NC(C)=C(C(=O)OCCN(C)Cc2ccccc2)C1c1cccc([N+](=O)[O-])c1 (configuration not stated) [Nicardipine_(hydrochloride)] here?
Its synaptosome phagocytic index is 0.627.

CCc1nc(N)nc(N)c1-c1ccc(Cl)cc1 [Pyrimethamine] was tested. Which synaptosome phagocytic index did it give?
Its synaptosome phagocytic index is 1.01.

CCCCN1CCCCC1C(=O)Nc1c(C)cccc1C (configuration not stated) [Bupivacaine_(hydrochloride)] was tested. Which synaptosome phagocytic index did it give?
The synaptosome phagocytic index was 0.836.

With Cc1ccccc1C(OCCN(C)C)c1ccccc1 (configuration not stated) [Orphenadrine_(citrate)] as the compound, how does the synaptosome phagocytic index read?
Its synaptosome phagocytic index is 1.23.

Which synaptosome phagocytic index does the source give for CC(C)CCn1c(CN2CCN(C(=O)C3CC3)CC2)nc2c1c(=O)n(C)c(=O)n2C here?
Its synaptosome phagocytic index is 0.707.

Which synaptosome phagocytic index does the source give for NC(=O)NO [Hydroxyurea] here?
Its synaptosome phagocytic index is 0.555.

S=c1nc[nH]c2nc[nH]c12 [6-Mercaptopurine] was tested. Which synaptosome phagocytic index did it give?
The synaptosome phagocytic index was 0.669.

For C=CC(N)CCC(=O)O (configuration not stated) [Vigabatrin], which synaptosome phagocytic index is on record?
The synaptosome phagocytic index was 0.918.

How did the synaptosome phagocytic index turn out when Cn1ncc(-c2nn(C)c3ncnc(N4CCC4)c23)c1-c1ccc(C(F)(F)F)cc1 was run?
The synaptosome phagocytic index was 0.505.

Cc1cc([C@@]23c4ccccc4C(=O)N2CCN3C(=O)c2ccc(F)c(F)c2)ccc1Cl was tested. Which synaptosome phagocytic index did it give?
Its synaptosome phagocytic index is 0.335.

Which synaptosome phagocytic index does the source give for O=c1c(-c2ccc(O)cc2)coc2cc(O)cc(O)c12 [Genistein] here?
Its synaptosome phagocytic index is 0.792.

NC(=O)N1c2ccccc2CC(=O)c2ccccc21 [Oxcarbazepine] was tested. Which synaptosome phagocytic index did it give?
The synaptosome phagocytic index was 0.693.

Which synaptosome phagocytic index does the source give for CCCN[C@H]1CCc2nc(N)sc2C1 [Pramipexole_(dihydrochloride_hydrate)] here?
The synaptosome phagocytic index was 0.763.

Which synaptosome phagocytic index does the source give for CC(C)(C)c1cnc(CSc2cnc(NC(=O)C3CCNCC3)s2)o1 here?
The synaptosome phagocytic index was 0.572.

Which synaptosome phagocytic index does the source give for COc1ccc2[nH]cc(CCNC(C)=O)c2c1 [Melatonin] here?
Its synaptosome phagocytic index is 0.577.

Cc1ncc([N+](=O)[O-])n1CCO [Metronidazole] was tested. Which synaptosome phagocytic index did it give?
The synaptosome phagocytic index was 0.51.

For N[C@@H](CC(=O)O)C(=O)O [L-Aspartic_acid], which synaptosome phagocytic index is on record?
The synaptosome phagocytic index was 0.871.

Which synaptosome phagocytic index does the source give for N=C(N)NC(=O)Cc1c(Cl)cccc1Cl [Guanfacine_(hydrochloride)] here?
Its synaptosome phagocytic index is 1.13.

CC(C)[C@H]1C(=O)N[C@@H](CCCNC(=N)N)C(=O)NCC(=O)N[C@@H](CC(=O)O)C(=O)N[C@H](Cc2ccccc2)C(=O)N1C [Cilengitide] was tested. Which synaptosome phagocytic index did it give?
Its synaptosome phagocytic index is 1.09.

Which synaptosome phagocytic index does the source give for CC(=O)N[C@@H](CS)C(=O)O [Acetylcysteine] here?
Its synaptosome phagocytic index is 0.86.

With CCCCC1C(=O)N(c2ccccc2)N(c2ccccc2)C1=O [Phenylbutazone] as the compound, how does the synaptosome phagocytic index read?
The synaptosome phagocytic index was 0.797.

How did the synaptosome phagocytic index turn out when CC(=O)N1CCc2c(c(N3CCCc4cc(-c5cnn(C)c5)c(C(F)F)cc43)nn2C2CCOCC2)C1 was run?
Its synaptosome phagocytic index is 0.59.
